According to PubChem BioAssay (NCI):
About 83,000 compounds went through this panel and 20% of them were active in at least one assay; those are over-represented in the sample as a whole.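 Note: values are percent growth. 100 is the growth of untreated cells, values between 100 and 0 indicate rising inhibition; between -100 and 0 indicates cell death.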 Unmarked numbers belong to inactive results. Calls of active or inactive are those of the source. The calls were made as follows: active = growth percent below 10; inactive = the rest.

These compounds were tested on HL-60(TB) leukemia (assay: NCI-60 one-dose screen, 48 h (100 = growth as untreated, 0 = no growth, -100 = all killed)). Conditions: 10 µM unless noted.

In order of falling growth:
1. Nc1cc(C(=O)O)[nH]c(=S)n1  123%
2. N#Cc1ccccc1OCC(=O)Nc1nc2c(s1)COc1ccccc1-2  107%
3. C/C(O)=C(\C=N\C(N)=S)C(=O)Nc1ccccc1  105%
4. O=C(O)COc1ccc(-c2cssc2=S)cc1  101%
5. CC(=O)C(C(C)=O)C(c1ccccc1)C(C(C)=O)C(C)=O  98.5%
6. COC(=O)c1ccc2cc(OC)c(OC)cc2c1  94.8%
7. Cc1[nH]c(C(=O)Nc2ccccc2OC2CCNC2)c(Cl)c1Cl (centres undefined)  90.6%
8. C#Cc1cccc(Nc2ncnc3cc4c(cc23)OCCOCCOCCO4)c1  88.1%
9. O=S(=O)(Oc1ccc(Br)cc1)c1ccc(Cl)cc1  85.3%
10. Nc1cc2c(cc1Cl)C(=O)c1ccccc1C2=O  81%
11. COc1ccc(NC(=O)c2ccc(NC3=C(c4ccc(Cl)cc4)C(=O)NC3=O)cc2)cc1  80.3%
12. COc1ccc(C(=O)c2cc3c(N)c(C(=O)Nc4ccc(Br)cc4)sc3nc2C)cc1  80.2%
13. Cc1ccc(Cc2cnc(NC(=O)c3cc(C)oc3C)s2)cc1  79.1%
14. O=C(CSc1ccc2nnc(-c3cccc(F)c3)n2n1)Nc1ccc2c(c1)OCO2  78.9%
15. O=C(Nc1ccc(NC(=O)c2cc(=O)[nH]c3ccccc23)cc1)Nc1cccc(Cl)c1  78.7%
16. O=C(Oc1ccc[nH]c1=O)c1cc([N+](=O)[O-])cc([N+](=O)[O-])c1  75.7%
17. CN=C1C=C/C(=N/N=c2/ccn(O)cc2C)C=C1C  75.6%
18. COc1ccc(/C=C/c2nc(Nc3ccc(S(=O)(=O)Nc4nc(C)cc(C)n4)cc3)c3ccccc3n2)cc1  73.6%
19. CCOC(=O)/C=C1\SC(=Nc2ccc(C#N)cc2)N(CCN2C(=O)/C(=C/C(=O)OCC)SC2=Nc2ccc(C#N)cc2)C1=O  55.5%
20. Nc1ncnc2c1N=C(c1ccc(Cl)cc1)CC(c1cccc(Nc3ccnc4cc(Cl)ccc34)c1)N2 (centres undefined)  55.3%
21. Oc1ccccc1/C=N/N=C/c1c(O)ccc2ccccc12  51%
22. C#Cc1cccc(Nc2ncnc3cc(OCCOC)c(OCCOC)cc23)c1  49.2%
23. O=C(NS(=O)(=O)c1ccc2ccccc2c1)n1cc(-c2ccncc2)c(-c2ccc(Cl)c(O)c2)n1  43.3%
24. CN1CCN(c2nc(-c3csc(-c4cccs4)n3)cc3ccccc23)CC1  34.4%
25. O=C(c1nc2ccccc2[nH]1)C1C(c2ccc(F)cc2)C2CC3CCCCC3N2[C@@]12C(=O)Nc1ccc(Cl)cc12 (some centres undefined)  33.2%
26. Brc1ccc(/C=C(/C2=NCCN2)n2ccc3ccccc32)cc1  26.2%
27. C=C(C)[C@@H]1CC[C@]2(C)[C@H](CC=C3[C@@H]4C[C@](C)(C(=O)N5CCN(C)CC5)CC[C@]4(C)CC[C@]32C)[C@@]1(C)CCC#N  22.6%
28. C[C@H]1[C@H]2C3=CC[C@@H]4[C@@]5(C)C/C(=C/c6ccco6)C(=O)C(C)(C)[C@@H]5CC[C@@]4(C)[C@]3(C)CC[C@@]2(C(=O)N2CCOCC2)CC[C@@H]1C  14.7%

`Cc1cc(C)c(NC(=O)c2sc3nc4c(cc3c2N)CCCC4)c(C)c1` was tested, and the growth was -6.2% (active).
With `C=CC[n+]1c(/C=C2\Sc3ccccc3N2C)sc(-c2ccccc2)c1-c1ccccc1` the growth was -25.5% (active).
For `Cc1cccc(/C=C/c2c(C(=O)/C=C/c3ccccc3)c(C)nc3ccccc23)c1`, the growth was -15.8% (active).
With `Cc1cc(C(=O)Nc2cc(Oc3ccc4nc(NC(=O)C5CC5)cn4n3)ccc2C)n(C)n1` the growth was 7.21% (active).
In the case of `C=C1C(=O)OC2CC1C(OC(C)=O)C/C(C)=C/CC/C(C)=C\CCC2(C)O` (centres undefined), the growth is reported as -51.9% (active).
`CC(C)(C)OC(=O)Nc1ccc2c(c1)C(NC(=O)Nc1cccc(C#N)c1)CC(C)(C)O2` (centres undefined) was tested, and the growth was 5.38% (active).
`COC(=O)[C@]12CC[C@@H](C)[C@H](C)[C@@H]1C1=CC[C@@H]3[C@@]4(C)C[C@@H](OC(C)=O)[C@H](OC(C)=O)[C@@](C)(COC(C)=O)[C@@H]4[C@H](O)C[C@@]3(C)[C@]1(C)CC2` was tested, and the growth was -10.2% (active).
With `COC1=CC(c2ccc[nH]2)=N/C1=C\c1[nH]c(C)c(CC(=O)OCc2ccccc2)c1C` the growth was -29.2% (active).
For `COc1ccc2c(c1)NC(=O)CN2c1nc(C)nc2ccccc12`, the growth was -6.18% (active).
In the case of `COc1ccc(Cn2cc3c(c2-c2ccccc2)CCc2cnoc2-3)cc1N`, the growth is reported as -19.8% (active).
In the case of `O=C1c2ccc3c4c(ccc(c24)C(=O)N1CCCNCc1ccccc1Cl)C(=O)N(CCCNCc1ccccc1Cl)C3=O`, the growth is reported as -55.9% (active).
